Laboratory results as given in PubChem BioAssay (NCATS).
“And” between values parts separate entries of the source, which are not always exact repeats. Identical values can stand only once. Inconclusive results are not listed. Where a call stands in place of a potency, no number is given. The source made the active and inactive calls. The call rests on the fitted dose curve; in most records, active means well fitted curve in the direction sought with a large enough effect; inconclusive means small, poorly fitted or top-dose-only effect, or another doubt; inactive means no such curve, though single readings can be large; an effect the other way counts as inactive or inconclusive.

Experiments:
[1] = target: Cellular tumor antigen p53 (Homo sapiens) (UniProt P04637); assay: Primary qHTS for small molecule compounds that upregulate eGFP-tagged delta133p53alpha (in N-terminal) cells. (AID 2060322); conditions: NCI-H358 eGFP-delta133p53alpha fluorescence, 24 h; activation: active compounds read high; further: nearly all actives have a fitted effect of over 75% in size; further: potency means the concentration at half of the fitted maximal effect
How it was run: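 NCI-H358 cells pre-induced 24 h with 10 ng/ml doxycycline to express N-terminal eGFP-delta133p53alpha, then dosed 24 h at 37C without doxycycline; fixed, Hoechst-stained, GFP intensity by laser scanning cytometry, normalized to DMSO (0%) and 57.5 uM 5-azacytidine (100%).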

[2] = target: Aldehyde dehydrogenase, mitochondrial (Homo sapiens) (UniProt P05091); assay: qHTS for Inhibitors of the Aldehyde Dehydrogenase Family (ALDH2) Primary screen (AID 2061308); conditions: ALDH2 enzyme inhibition qHTS, 1536-well; series mostly up to 56 µM; further: nearly all actives have a fitted effect of over 55% in size
[3] = target: Retinaldehyde dehydrogenase 3 (Homo sapiens) (UniProt P47895); assay: qHTS for Inhibitors of the Aldehyde Dehydrogenase Family (ALDH1A3) Validation screen (AID 2061312); conditions: ALDH1A3 enzyme inhibition qHTS validation, fluorescence; series mostly up to 84.7 µM; further: nearly all actives have a fitted effect of over 45% in size
[4] = target: Retinaldehyde dehydrogenase 3 (Homo sapiens) (UniProt P47895); assay: qHTS for Inhibitors of the Aldehyde Dehydrogenase Family (ALDH1A3) Primary screen (AID 2061315); conditions: ALDH inhibition qHTS; series mostly up to 56 µM

Cellular tumor antigen p53 (Homo sapiens), sequence (P04637 whole entry, looked up): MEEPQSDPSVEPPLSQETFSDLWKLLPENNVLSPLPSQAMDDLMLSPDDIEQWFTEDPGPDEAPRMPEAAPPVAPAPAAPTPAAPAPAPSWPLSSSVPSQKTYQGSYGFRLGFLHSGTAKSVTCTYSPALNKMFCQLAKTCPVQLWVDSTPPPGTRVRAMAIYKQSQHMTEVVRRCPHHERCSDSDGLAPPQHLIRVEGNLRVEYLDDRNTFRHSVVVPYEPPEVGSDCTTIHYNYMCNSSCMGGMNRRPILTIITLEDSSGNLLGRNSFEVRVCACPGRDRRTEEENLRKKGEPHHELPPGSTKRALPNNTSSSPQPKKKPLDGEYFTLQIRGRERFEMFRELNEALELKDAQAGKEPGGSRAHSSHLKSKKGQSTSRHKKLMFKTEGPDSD

Row | Structure (SMILES) | activation [1] | Potency [2] | Potency [3] | Potency [4] | Potency [1]
1 | Cn1c(CO)c(-c2ccccc2)c2cc([N+](=O)[O-])ccc21 | -4.77% (inactive) | inactive | inactive | inactive | –
2 | CN1CCC(NC(=O)c2cc(-c3c(O)cc(O)cc3Oc3ccc([N+](=O)[O-])cc3)on2)CC1 | 5.25% (inactive) | inactive | inactive | inactive | –
3 | CC(C)c1nnc(-c2ccc(-c3ccccc3)nc2)n1-c1cccc2nonc12 | -5.73% (inactive) | inactive | inactive | inactive | –
4 | CO[C@@H]1[C@@H](O[C@H]2O[C@@H](C)[C@H](O[C@@H]3C[C@](C)(O)[C@H](O)[C@@H](C)O3)[C@@H](N(C)C)[C@@H]2O)[C@@H](CC=O)C[C@@H](C)[C@@H](O[C@H]2CC[C@H](N(C)C)[C@H](C)O2)/C=C/C=C/C[C@@H](C)OC(=O)C[C@H]1O | -1.43% (inactive) | inactive | inactive | inactive | –
5 | CC1(C(=O)Nc2ccc(F)nc2)CCCN1c1nc(Nc2cc(C3CC3)[nH]n2)c2cccn2n1 (stereo not given) | – | inactive | inactive | inactive | 30.1 µM (active)
6 | O=C(/C=C/c1c(C(=O)O)[nH]c2cc(Cl)cc(Cl)c12)Nc1ccccc1 | -11.9% (inactive) | inactive | inactive | inactive | –
7 | CC(C)(O)c1ccccc1CC[C@@H](SCC1(CC(=O)O)CC1)c1cccc(/C=C/c2ccc3ccc(Cl)cc3n2)c1 | -15.3% (inactive) and -1.91% (inactive) | inactive | inactive | inactive | –
8 | COc1ccc(C2Sc3ccccc3N(CCN(C)C)C(=O)C2OC(C)=O)cc1 (stereo not given) | -11.5% (inactive) | inactive | inactive | inactive | –
9 | NCc1c[nH]c(=S)n1[C@@H]1CCc2c(F)cc(F)cc2C1 | 0% (inactive) | inactive | inactive | inactive | –
10 | CN1CCN(C2=Nc3ccccc3Nc3ccc(Cl)cc32)CC1 | 8.59% (inactive) | inactive | inactive | inactive | –
11 | CCOC(=O)CCN(C(=O)c1ccc2c(c1)nc(CNc1ccc(C(=N)N)cc1)n2C)c1ccccn1 | -4.77% (inactive) | inactive | inactive | inactive | –
12 | Cc1cc(C)c(S(=O)(=O)n2cc(C)cc2C)c(C)c1 | 5.73% (inactive) | inactive | inactive | inactive | –
13 | O=C(CCCN1CCN(c2ccccn2)CC1)c1ccc(F)cc1 | -3.82% (inactive) | inactive | inactive | inactive | –
14 | Cc1ccc(-n2nc(C(C)(C)C)cc2NC(=O)Nc2cc(COc3cccnc3)[nH]n2)cc1 | 6.21% (inactive) | inactive | inactive | inactive | –
15 | Cc1cc(C)c(-c2csc(NC(=O)c3ccccc3)n2)c(C)c1 | 21% (inactive) | inactive | inactive | inactive | –
16 | CC(C)S(=O)(=O)NC[C@H](C)c1ccc(-c2ccc(CCNS(C)(=O)=O)cc2)cc1 | -5.73% (inactive) | inactive | inactive | inactive | –
17 | COC(=O)CC1CC(c2ccc(O)cc2)=NO1 (stereo not given) | -0.955% (inactive) | inactive | inactive | inactive | –
18 | CCCC1(c2ccccc2)NC(=O)N(CC(=O)N(C)Cc2c(F)cccc2Cl)C1=O (stereo not given) | 4.3% (inactive) | inactive | inactive | inactive | –
19 | O=S(=O)(Nc1cc(Cl)c(Oc2cnc3ccccc3c2)c(Cl)c1)c1ccc(Cl)cc1Cl | -4.77% (inactive) | inactive | inactive | inactive | –
20 | CC(C)(C#N)c1ccc(N2C(=O)OCc3cnc4ccc(-c5cnc6ccccc6c5)cc4c32)cc1 | -3.82% (inactive) | inactive | inactive | inactive | –
21 | CN(C)CC(c1ccc(O)cc1)C1(O)CCCCC1 (stereo not given) | -9.55% (inactive) | inactive | inactive | inactive | –
22 | O=C(NCc1ccccn1)Nc1nnc(-c2ccco2)o1 | 11.9% (inactive) | inactive | inactive | inactive | –
23 | COc1cccc(-c2ccc([C@@H](Oc3cc(-c4ccc(C[C@H](N)C(=O)O)cc4)nc(N)n3)C(F)(F)F)cc2)c1 | -13.4% (inactive) | inactive | inactive | inactive | –
24 | On1ncc(C2CCNCC2)c1-c1cccc(-c2ccccc2)c1 | -8.11% (inactive) | inactive | inactive | inactive | –
25 | COc1ccccc1-n1c(SCC(=O)Nc2nc3ccc(C)cc3s2)nc2c(c1=O)SCC2 | -11.9% (inactive) | inactive | inactive | inactive | –
26 | Cc1c(NC(=O)N2CCOCC2)ccc2c1c1ccccc1n2C(C)C | -19.1% (inactive) | inactive | inactive | inactive | –
27 | CC(C)(F)CC(NC(c1ccc(-c2ccc(S(C)(=O)=O)cc2)cc1)C(F)(F)F)C(=O)NC1(C#N)CC1 (stereo not given) | -1.43% (inactive) | inactive | inactive | inactive | –
28 | CN(C)c1nc(NC2CCC(NCCc3ccc(Br)cc3OC(F)(F)F)CC2)nc2ccccc12 (stereo not given) | – | inactive | inactive | inactive | 13.5 µM (active)

Row | Structure (SMILES) | activation [1] | Potency [2] | Potency [3] | Potency [4] | Potency [1]
29 | Cc1[nH]c2ccccc2c1CC(=O)N[C@@H](Cc1ccccc1)C(=O)N(C)c1ccccc1 | 22.9% (inactive) | inactive | inactive | inactive | –
30 | Cc1cc(OCCN2CCOCC2)nn1-c1ccc2ccccc2c1 | 4.3% (inactive) | inactive | inactive | inactive | –
31 | Cc1ccc(Cl)cc1N(CC(=O)Nc1c(F)cccc1F)S(C)(=O)=O | 0.955% (inactive) | inactive | inactive | inactive | –
32 | COc1ccccc1CN[C@H]1CCCN[C@H]1c1ccccc1 | -3.82% (inactive) | inactive | inactive | inactive | –
33 | FC(F)(F)Oc1ccc(-c2ccc3nnc(C(F)(F)F)n3c2)cc1 | -3.34% (inactive) | inactive | inactive | inactive | –
34 | Clc1cccc(-c2nnnn2Cc2cccnc2)c1Cl | 12.9% (inactive) and -2.86% (inactive) | inactive | inactive | inactive | –
35 | CCOc1ccc(CCNC(=O)c2cc3sc(Cl)cc3n2C)cc1OCC | -10.5% (inactive) | inactive | inactive | inactive | –
36 | CC[C@H](C(=O)Nc1ccccc1N1CCCC1)c1ccccc1 | 2.86% (inactive) | inactive | inactive | inactive | –
37 | COc1cc2ncnc(Oc3ccc(CC(=O)Nc4cnn(C(C)C)c4)cc3)c2cc1OC | 4.77% (inactive) | inactive | inactive | inactive | –
38 | O=C(c1c2ccccc2cc2ccccc12)N1CCC(N2CCC[C@@H](C(=O)N3CCOCC3)C2)CC1 | -1.91% (inactive) | inactive | inactive | inactive | –
39 | O=C(Nc1ccc2[nH]c(=O)oc2c1)C(=O)N1CCC(Cc2ccc(F)cc2)CC1 | 2.39% (inactive) | inactive | inactive | inactive | –
40 | Nc1c(-c2ccccc2)nc(Cl)c2c(O)n[nH]c(=O)c12 | -1.91% (inactive) | inactive | inactive | inactive | –
41 | COc1c(F)cccc1C(=O)N1C[C@@H](C)CC[C@H]1CNc1ccc(Br)cn1 | -8.59% (inactive) | inactive | inactive | inactive | –
42 | C[C@@H](N[C@H]1CCCC[C@@H]1NC(=O)c1ccc(Cl)cc1)c1cccc2ccccc12 | 21.5% (inactive) | inactive | inactive | inactive | –
43 | C/C(=C\C(=O)OCCCCCCCCC(=O)O)C[C@@H]1OC[C@H](C[C@@H]2O[C@H]2[C@@H](C)[C@H](C)O)[C@@H](O)[C@H]1O | -7.64% (inactive) | inactive | inactive | inactive | –
44 | CN(C)S(=O)(=O)c1ccc(NC(=S)N2CCC(C(O)(c3ccccc3)c3ccccc3)CC2)cc1 | -6.68% (inactive) | inactive | inactive | inactive | –
45 | CC(c1ncncc1F)C(O)(Cn1cncn1)c1ccc(F)cc1F (stereo not given) | 0.477% (inactive) | inactive | inactive | inactive | –
46 | COC(=O)C(Cc1ccc(OCCn2c(=O)sc3cc(C(=O)c4ccccc4)ccc32)cc1)C(=O)OC | -10.5% (inactive) | inactive | inactive | inactive | –
47 | Cc1ccccc1C(=O)Nc1ccc(C(=O)N2CCCC(N(C)C)c3ccccc32)cc1 (stereo not given) | – | inactive | inactive | inactive | 3.89 µM (active)
48 | CNC(C)C(=O)NC(C(=O)N1CCCC1c1nc(C(=O)c2ccc(F)cc2)cs1)C1CCCCC1 (stereo not given) | 17.2% (inactive) | inactive | inactive | inactive | –
49 | CC[C@@H](N)CNc1ccnc(-c2cc(-c3cnn(C)c3)ccc2O)n1 | – | inactive | inactive | inactive | 6.75 µM (active)
50 | O=C(NCCCc1ccccc1)C1CCC(CNS(=O)(=O)c2cccc3nsnc23)CC1 (stereo not given) | -3.34% (inactive) | inactive | inactive | inactive | –
51 | COc1cc2c(Nc3cc(F)c(Cl)c(Cl)c3)ncnc2cc1OCC1CCCN(C)CCC1 | – | inactive | inactive | inactive | 23.9 µM (active)
52 | C[C@@H]1O[C@@H](O[C@H]2[C@H](Oc3cc(O)c(C(=O)CCc4ccc(O)cc4)c(O)c3)O[C@H](CO)[C@@H](O)[C@@H]2O)[C@H](O)[C@H](O)[C@H]1O | -10.5% (inactive) | inactive | inactive | inactive | –
53 | O=C(c1ccccn1)c1cnn2c(-c3ccncc3)ccnc12 | -7.16% (inactive) | inactive | inactive | inactive | –
54 | CC1(C)CCC(C)(C)c2cc([C@@H](O)C(=O)Nc3ccc(C(=O)O)cc3F)ccc21 | -4.77% (inactive) | inactive | inactive | inactive | –
55 | N[C@@H](CC(=O)N1CCn2c(nnc2C(F)(F)F)C1)Cc1[nH]nc2c(F)c(F)ccc12 | -3.82% (inactive) | inactive | inactive | inactive | –
